Results published in PubChem BioAssay (Tox21).
A number with no mark means an inactive call. Inconclusive results are not listed. A call without a number means that no potency is given here. The source made the active and inactive calls. The call rests on the fitted dose curve; in most records, active means well fitted curve in the direction sought with a large enough effect in the repeat runs; inconclusive means weak or mixed curves; inactive means no such curve, though single readings can be large; an effect the other way counts as inactive or inconclusive.

Legend:
[1] = qHTS RealTime-Glo MT Cell Viability Assay in HEK293 cells - 32 hour (AID 1224868); further: top concentration of the series differs between compounds; nearly all actives have a fitted effect of over 50% in size
How it was run: (§1)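 Cells + reagent dispensed (600 cells/well, HEK293) → 5 h at 37 C/5% CO2 → 23 nL compound in DMSO pinned → 40 h at 37 C → luminescence read at 0, 8, 16, 24, 32, 40 h.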

[2] = A CellTox Green Cytotoxicity Assay to monitor cytotoxicity in HEK293 cells - 0 hour (AID 1224869); further: nearly all actives have a fitted effect of over 50% in size
How it was run: (§2)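 Read-out: fluorescence of a cell-impermeant cyanine dye staining DNA of dead cells, proportional to cytotoxicity. HEK293, 600 cells/well with reagent, compound (23 nL DMSO) added after 5 h; reads at 0, 8, 16, 24, 32, 40 h.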

[3] = qHTS RealTime-Glo MT Cell Viability Assay in HepG2 cells - 40 hour (AID 1224870); further: nearly all actives have a fitted effect of over 50% in size
How it was run: (§3)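 HepG2 cells mixed with RealTime-Glo MT reagents (NanoLuc plus cell-permeant prosubstrate) were seeded at 600 cells/well, incubated 5 h at 37 C/5% CO2, then pinned with compounds in DMSO; nonlytic luminescence tracked viability during 40 h treatment.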

[4] = qHTS RealTime-Glo MT Cell Viability Assay in HEK293 cells - 16 hour (AID 1224872); further: top concentration of the series differs between compounds; nearly all actives have a fitted effect of over 50% in size
How it was run: as §1

[5] = qHTS RealTime-Glo MT Cell Viability Assay in HepG2 cells - 8 hour (AID 1224873); further: nearly all actives have a fitted effect of over 55% in size
How it was run: as §3

[6] = qHTS RealTime-Glo MT Cell Viability Assay in HEK293 cells - 40 hour (AID 1224874); conditions: RealTime-Glo luminescence, hits give low values; further: nearly all actives have a fitted effect of over 50% in size
How it was run: (§4)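 Luminescence readout at each listed time point; HEK293, 600 cells/well, RealTime-Glo MT reagent added with cells; compounds pinned (23 nL in DMSO) after 5 h at 37 C; continuous culture at 37 C.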

[7] = A CellTox Green Cytotoxicity Assay to monitor cytotoxicity in HEK293 cells - 24 hour (AID 1224875); further: nearly all actives have a fitted effect of over 45% in size; further: potency means the concentration at half of the fitted maximal effect; on activity change: series mostly up to about 77 µM
How it was run: as §2

[8] = A CellTox Green Cytotoxicity Assay to monitor cytotoxicity in HepG2 cells - 16 hour (AID 1224876); further: nearly all actives have a fitted effect of over 45% in size; further: potency means the concentration at half of the fitted maximal effect
How it was run: (§5)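 HepG2, 600 cells/well premixed w/ CellTox Green; 5 h settle, 37 C/5% CO2; pintool cpd add (DMSO); 37 C, 40 h; fluorescence read at 0, 8, 16, 24, 32, 40 h.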

[9] = qHTS RealTime-Glo MT Cell Viability Assay in HepG2 cells - 32 hour (AID 1224877); further: nearly all actives have a fitted effect of over 55% in size
How it was run: (§6)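 Real-time, nonlytic viability: 600 HepG2 cells/well mixed with NanoLuc enzyme plus prosubstrate; 5 h settle, compound (DMSO) added by pintool; luminescence monitored over 40 h at 37 C.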

[10] = A CellTox Green Cytotoxicity Assay to monitor cytotoxicity in HepG2 cells - 24 hour (AID 1224878); further: nearly all actives have a fitted effect of over 45% in size; further: potency means the concentration at half of the fitted maximal effect
How it was run: as §5

[11] = A CellTox Green Cytotoxicity Assay to monitor cytotoxicity in HepG2 cells - 40 hour (AID 1224879); further: nearly all actives have a fitted effect of over 40% in size; further: potency means the concentration at half of the fitted maximal effect
How it was run: as §5

[12] = qHTS RealTime-Glo MT Cell Viability Assay in HEK293 cells - 0 hour (AID 1224880); further: top concentration of the series differs between compounds; nearly all actives have a fitted effect of over 45% in size
How it was run: as §4

[13] = A CellTox Green Cytotoxicity Assay to monitor cytotoxicity in HEK293 cells - 32 hour (AID 1224881); further: nearly all actives have a fitted effect of over 40% in size; further: potency means the concentration at half of the fitted maximal effect
How it was run: as §2

[14] = A CellTox Green Cytotoxicity Assay to monitor cytotoxicity in HepG2 cells - 32 hour (AID 1224883); further: nearly all actives have a fitted effect of over 50% in size; further: potency means the concentration at half of the fitted maximal effect
How it was run: as §5

[15] = A CellTox Green Cytotoxicity Assay to monitor cytotoxicity in HEK293 cells - 8 hour (AID 1224884); further: nearly all actives have a fitted effect of over 35% in size; further: potency means the concentration at half of the fitted maximal effect
How it was run: as §2

[16] = qHTS RealTime-Glo MT Cell Viability Assay in HepG2 cells - 16 hour (AID 1224885); further: nearly all actives have a fitted effect of over 50% in size
How it was run: as §6

[17] = qHTS RealTime-Glo MT Cell Viability Assay in HEK293 cells - 24 hour (AID 1224886)
How it was run: as §1

[18] = qHTS RealTime-Glo MT Cell Viability Assay in HEK293 cells - 8 hour (AID 1224887)
How it was run: as §4

[19] = A CellTox Green Cytotoxicity Assay to monitor cytotoxicity in HEK293 cells - 40 hour (AID 1224871); further: nearly all actives have a fitted effect of over 45% in size
How it was run: as §2

[20] = A CellTox Green Cytotoxicity Assay to monitor cytotoxicity in HepG2 cells - 0 hour (AID 1224882); further: nearly all actives have a fitted effect of over 35% in size
How it was run: as §5

COC(=O)N/N=C/c1c[n+]([O-])c2ccccc2[n+]1[O-]
outcome [1]: inactive
outcome [2]: inactive
outcome [3]: inactive
outcome [4]: inactive
outcome [5]: inactive
max response [6]: 5.36%
Potency [7]: 21.3 µM (active)
Potency [8]: 23.9 µM (active)
outcome [9]: inactive
Potency [10]: 23.9 µM (active)
Potency [11]: 23.9 µM (active)
Potency [12]: inactive
Potency [13]: 21.3 µM (active)
Potency [14]: 23.9 µM (active)
Potency [15]: 23.9 µM (active)
outcome [16]: inactive
outcome [17]: inactive
outcome [18]: inactive

CN(C)CCc1c[nH]c2ccc(CS(=O)(=O)N3CCCC3)cc12
outcome [1]: inactive
outcome [2]: inactive
Potency [19]: inactive
outcome [4]: inactive
outcome [5]: inactive
max response [6]: 7.03%
Potency [7]: inactive
outcome [9]: inactive
Potency [10]: inactive
Potency [11]: inactive
Potency [12]: inactive
Potency [20]: inactive
Potency [15]: inactive
outcome [16]: inactive
outcome [18]: inactive

CCCCN1C(=O)c2ccccc2C1=O
outcome [1]: inactive
outcome [2]: inactive
outcome [4]: inactive
outcome [5]: inactive
max response [6]: -3.23%
Potency [7]: inactive
outcome [9]: inactive
Potency [12]: inactive
Potency [13]: inactive
Potency [20]: inactive
Potency [15]: inactive
outcome [16]: inactive
outcome [17]: inactive
outcome [18]: inactive

COc1cc(C(=O)NC2CCCNC2)cc(OC)c1OC (stereo not drawn)
outcome [1]: inactive
outcome [2]: inactive
Potency [19]: inactive
outcome [4]: inactive
Potency [7]: inactive
Potency [8]: inactive
Potency [10]: inactive
Potency [11]: inactive
Potency [12]: inactive
Potency [13]: inactive
Potency [20]: inactive
Potency [14]: inactive
Potency [15]: inactive
outcome [17]: inactive
outcome [18]: inactive

c1cc2ccc3ccc4ccc5cccc6c(c1)c2c3c4c56
activity change, negative = cytotoxic [1]: 0.861% [at 2.72 µM]
cytotoxicity [2]: -4.63% [at 2.72 µM]
viability change, negative = cytotoxic [5]: 0.803% [at 2.72 µM]
max response [6]: 1.82%
activity change [7]: -12.1% [at 2.72 µM, hits give high values]
cytotoxicity increase [8]: -15.3% [at 2.72 µM]
activity change, negative = cytotoxic [9]: -3.43% [at 2.72 µM]
cytotoxicity [10]: -19.8% [at 2.72 µM]
cytotoxicity increase [11]: -16.7% [at 2.72 µM]
activity change, negative = cytotoxicity [12]: -3.02% [at 2.72 µM]
cytotoxicity increase [13]: -14.8% [at 2.72 µM]
cytotoxicity [20]: -21.2% [at 2.72 µM]
cytotoxicity increase [14]: -14.8% [at 2.72 µM]
cytotoxicity increase [15]: -10.4% [at 2.72 µM]
activity change, negative = cytotoxic [16]: 0.567% [at 2.72 µM]
activity change, negative = cytotoxicity [17]: 0.461% [at 2.72 µM]
activity change, negative = cytotoxicity [18]: -6.75% [at 2.72 µM]

CC(C)OC(=O)C(C(=O)OC(C)C)=C1SC=CS1
outcome [2]: inactive
outcome [3]: inactive
outcome [5]: inactive
Potency [7]: inactive
Potency [8]: inactive
outcome [9]: inactive
Potency [10]: inactive
Potency [11]: inactive
Potency [12]: inactive
Potency [20]: inactive
Potency [14]: inactive
Potency [15]: inactive
outcome [16]: inactive

Cc1ccccc1OCC(=O)O
outcome [1]: inactive
outcome [2]: inactive
Potency [19]: inactive
outcome [4]: inactive
outcome [5]: inactive
max response [6]: 3.48%
Potency [7]: inactive
Potency [8]: inactive
outcome [9]: inactive
Potency [10]: inactive
Potency [12]: inactive
Potency [13]: inactive
Potency [20]: inactive
Potency [14]: inactive
Potency [15]: inactive
outcome [16]: inactive
outcome [17]: inactive
outcome [18]: inactive

Cc1ccc(Br)cc1
outcome [1]: inactive
outcome [2]: inactive
outcome [4]: inactive
outcome [5]: inactive
max response [6]: 0.938%
Potency [7]: inactive
Potency [8]: inactive
outcome [9]: inactive
Potency [10]: inactive
Potency [11]: inactive
Potency [12]: inactive
Potency [13]: inactive
Potency [20]: inactive
Potency [15]: inactive
outcome [16]: inactive
outcome [18]: inactive

Cc1nnc(C(=O)NC(C)(C)c2nc(C(=O)NCc3ccc(F)cc3)c(O)c(=O)n2C)o1
outcome [2]: inactive
outcome [3]: inactive
Potency [19]: inactive
outcome [4]: inactive
outcome [5]: inactive
max response [6]: 21.7%
Potency [7]: inactive
Potency [8]: inactive
outcome [9]: inactive
Potency [10]: inactive
Potency [11]: inactive
Potency [12]: inactive
Potency [13]: inactive
Potency [14]: inactive
Potency [15]: inactive
outcome [16]: inactive
outcome [18]: inactive

CCCCCCCCCCCCCCCC/C=C/C1CC(=O)OC1=O (stereo not drawn)
outcome [1]: inactive
outcome [2]: inactive
Potency [19]: inactive
outcome [4]: inactive
Potency [7]: inactive
Potency [8]: inactive
outcome [9]: inactive
Potency [10]: inactive
Potency [12]: inactive
Potency [13]: inactive
Potency [20]: inactive
Potency [14]: inactive
Potency [15]: inactive
outcome [16]: inactive
outcome [17]: inactive
outcome [18]: inactive

Clc1ccc2c(c1)Nc1ccccc1S2
outcome [1]: inactive
outcome [2]: inactive
Potency [19]: inactive
outcome [5]: inactive
Potency [7]: inactive
outcome [9]: inactive
Potency [10]: inactive
Potency [11]: inactive
Potency [12]: inactive
Potency [13]: inactive
Potency [20]: inactive
Potency [14]: inactive
Potency [15]: inactive
outcome [16]: inactive
outcome [17]: inactive

OCCC(F)(F)C(F)(F)C(F)(F)C(F)(F)C(F)(F)C(F)(F)F
outcome [1]: inactive
outcome [2]: inactive
Potency [19]: inactive
outcome [4]: inactive
max response [6]: -4.06%
Potency [7]: inactive
Potency [8]: inactive
outcome [9]: inactive
Potency [10]: inactive
Potency [11]: inactive
Potency [12]: inactive
Potency [13]: inactive
Potency [20]: inactive
Potency [14]: inactive
Potency [15]: inactive
outcome [16]: inactive
outcome [18]: inactive

O=C1CC2(CCCC2)CC(=O)N1CCNCC1COc2ccccc2O1 (stereo not drawn)
outcome [1]: inactive
outcome [2]: inactive
Potency [19]: inactive
outcome [4]: inactive
outcome [5]: inactive
Potency [7]: inactive
Potency [8]: inactive
outcome [9]: inactive
Potency [10]: inactive
Potency [11]: inactive
Potency [13]: inactive
Potency [20]: inactive
Potency [14]: inactive
Potency [15]: inactive
outcome [16]: inactive
outcome [17]: inactive
outcome [18]: inactive
